Assay [1] in a line: AP1 Signaling Pathway (AID 357; active = well fitted curve in either direction with a large enough effect, not every such curve was filed as active;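 also: ME-180 reporter cells stimulated with EGF at its EC50 level; % is scaled to controls: 0 for no effect and ±100 for the full control effect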). The following applies: ME-180 AP-1-bla reporter, EGF-induced, beta-lactamase ratio, 5 h; at 7.69 µM (top of the series) unless noted. An outline of the steps:
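Titration-series screen for positive or negative modulators of EC50 EGF-induced signaling in ME-180 cells carrying an AP-1-driven beta-lactamase reporter. After 5 hours at 37 degrees Celsius, CCF4 460nm/530nm emission ratio gave %Activity; AC50 values derived.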

For assay [2], the target named is Cytochrome P450 1A2 (Homo sapiens) (UniProt P05177). Put plainly: p450-cyp1a2 (AID 410; calls by dose curve; also: potency is read from the fitted curve at half-maximal effect). An outline of the steps:
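20nM CYP1A2, 100uM Luciferin-ME (=Km), 100mM KPO4; cpd 10 min RT; +NADPH regen, 60 min RT; stop/detect 20 min; luminescence. Normalized to furafylline 57 uM = full inhibition.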

Assay [3] is described as follows: NFAT Signaling Pathway (AID 444; active = well fitted curve in either direction with a large enough effect, not every such curve was filed as active;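 also: carbachol stimulus at about its EC50 of 1 µM final; % is scaled to controls: 0 for no effect and ±100 for the full control effect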). The settings on record: Jurkat NFAT-bla M1, carbachol, beta-lactamase ratio, 5 h; at 7.69 µM (top of the series) unless noted. An outline of the steps: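 Read-out: CCF4 FRET ratio (460 nm/530 nm) after 1 h RT dye loading, used for %activity and AC50 from titration series. Cells: Jurkat NFAT-β-lactamase/M1 line, treated with compound plus 1 uM carbachol for 5 h, 37 °C.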

A short description of assay [4]: Stat Signaling Pathway (AID 446; active = well fitted curve in either direction with a large enough effect, not every such curve was filed as active;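 also: ME-180 cervical cancer cells given 40 pM IL-6 alongside compound; SIE-controlled beta-lactamase reporter measured as 460/530 nm FRET emission ratio; % is scaled to controls: 0 for no effect and ±100 for the full control effect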). The settings on record: ME-180 (cervical carcinoma) SIE beta-lactamase reporter, IL-6 stimulated, 5 h; at 7.69 µM (top of the series) unless noted. Put shortly:
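FRET read-out (405 nm excitation, 460/530 nm emission) of a beta-lactamase reporter under a STAT-inducible element in ME-180 cervical carcinoma cells. Cells with compound receive 40 pM IL-6 for 5 h. Values are normalised to AC90 stimulation and AC90 JAK-inhibitor controls.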

Assay [5] has as its target Glucocorticoid receptor (Homo sapiens) (UniProt P04150). The assay can be described thus: GR-GFP Redistribution (AID 450;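 active = compounds whose dose series gives a full or clear partial fitted curve of increased nuclear translocation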; also: potency is read from the fitted curve at half-maximal effect). The settings on record: U2OS GR-GFP nuclear translocation, laser cytometry, 2 h.
The target is the same in assay [6]. Put plainly: GR-EFC Redistribution (AID 451; calls by dose curve; also: potency is read from the fitted curve at half-maximal effect). The following applies: CHO-K1 GR-EFC translocation, beta-gal luminescence, 2 h. An outline of the steps:
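Translocation of GR-ED fusion to nuclear EA restores b-gal, read by luminescence after 1 h room-temperature detection. Engineered CHO-K1 biosensor cells, 1,000/well, exposed 2 h at 37 C to titrations up to 46 uM final.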

Assay [7] has as its target 3',5'-cyclic-AMP phosphodiesterase 4B (Homo sapiens) (UniProt Q07343). Put plainly: qHTS Assay for Inhibitors of PDE-IV (AID 607; active = well fitted activation curve with a large enough effect in the main read-out, with a control signal flat, not every such curve was filed as active; also: % of control where 0% means no effect). An outline of the steps: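 Cell-based read-out of cAMP via a modified cyclic nucleotide-gated channel and membrane potential dye (535/590 nm) in HEK293 cells expressing PDE4 endogenously. Compounds tested up to 22.9 uM final; 100 uM RO 20-1724 reference.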

Assay [8] deals with Guanine nucleotide-binding protein G(i) subunit alpha-1 (Homo sapiens) (UniProt P63096). The assay can be described thus: qHTS Assay for Inhibitors of RGS12 GoLoco Motif Activity (Green Fluorophore) (AID 879).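 Also: 0% = labeled peptide with Gαi1 and full inhibition = labeled peptide alone without protein; negative values mean loss of peptide binding seen as reduced polarization.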 Put shortly: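 A drop in FITC polarization marked displacement of the FITC-tagged RGS12 GoLoco peptide (10 nM) from Gαi1 (50 nM). Compounds were incubated 10 min at room temperature in Tris pH 7.5 buffer containing 150 mM NaCl, 0.1 mM GDP and 0.05% NP40; unlabeled peptide titration served as control.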
Guanine nucleotide-binding protein G(i) subunit alpha-1 (Homo sapiens), sequence (P63096 whole entry, looked up): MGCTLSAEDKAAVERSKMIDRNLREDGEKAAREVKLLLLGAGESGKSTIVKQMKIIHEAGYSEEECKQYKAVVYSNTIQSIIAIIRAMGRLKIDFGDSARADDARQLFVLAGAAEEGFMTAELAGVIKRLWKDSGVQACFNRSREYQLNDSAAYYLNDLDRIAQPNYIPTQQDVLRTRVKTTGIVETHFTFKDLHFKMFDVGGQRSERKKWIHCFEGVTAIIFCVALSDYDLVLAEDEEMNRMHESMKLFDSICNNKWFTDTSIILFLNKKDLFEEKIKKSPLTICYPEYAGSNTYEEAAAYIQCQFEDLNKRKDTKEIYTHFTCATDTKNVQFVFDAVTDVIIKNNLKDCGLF
In general terms: Quantitative high-throughput screening tests each substance at several concentrations.

Assay [9] in a line: qHTS Assay for Identification of Small Molecule Antagonists for NFkB Signaling Pathway (AID 895; active = well fitted inhibition curve with a large enough effect in the signal ratio, with a control signal flat, not every such curve was filed as active; the % refers to the signal ratio; also: % is scaled to controls: 0 for no effect and ±100 for the full control effect). Put shortly:
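Beta-lactamase reporter read-out (460 and 530 nm emission ratio, 405 nm excitation, 2 hrs substrate loading RT) after 5 hr stimulation with 10 pM TNF alpha in compound-treated NFkB-bla ME-180 cells in low-serum medium.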

For assay [10], the target named is Muscarinic acetylcholine receptor M1 (Rattus norvegicus) (UniProt P08482). The assay can be described thus: qHTS Assay for Antagonists of Acetylcholine Muscarinic M1 Receptor: Measurement of IP-One Response (AID 944). Also: nearly all actives have a fitted effect of over 75% in size. Put shortly: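 Read-out: HTRF competition between d2-IP1 and Eu-cryptate anti-IP1 antibody, emission 620 and 665 nm. Stimulus was carbachol, EC80 (200 nM), for 30 min in M1-CHO cells (rat receptor), after 10 min compound pre-treatment.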
Muscarinic acetylcholine receptor M1 (Rattus norvegicus), sequence (P08482 whole entry, looked up): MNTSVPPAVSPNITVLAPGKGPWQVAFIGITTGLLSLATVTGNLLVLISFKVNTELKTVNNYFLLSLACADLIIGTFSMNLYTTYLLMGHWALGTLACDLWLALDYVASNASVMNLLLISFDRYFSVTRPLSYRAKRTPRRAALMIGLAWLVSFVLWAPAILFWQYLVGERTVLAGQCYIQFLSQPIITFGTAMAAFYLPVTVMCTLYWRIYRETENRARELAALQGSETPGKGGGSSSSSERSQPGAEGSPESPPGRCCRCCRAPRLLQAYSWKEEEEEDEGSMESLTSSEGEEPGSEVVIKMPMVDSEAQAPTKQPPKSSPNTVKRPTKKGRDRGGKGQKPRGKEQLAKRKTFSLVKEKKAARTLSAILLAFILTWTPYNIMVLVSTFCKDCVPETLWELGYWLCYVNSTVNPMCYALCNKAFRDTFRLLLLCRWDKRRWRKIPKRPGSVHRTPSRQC

The target of assay [11] is Pyruvate kinase (Leishmania mexicana) (UniProt Q27686). Put plainly: qHTS Validation Assay for Inhibitors of Leishmania Mexicana Pyruvate Kinase (AID 945).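 Also: 0% = DMSO only neutral control wells.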 Put shortly:
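Compounds are tested as eight-point concentration series. Reactions contain 0.2 nM LmPYK E451W, 0.5 mM PEP, 0.1 mM ADP, 7 mM MgCl2 and 50 mM KCl at pH 7.2, run 1 h at room temperature, then read by PKLight luminescence.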

In assay [12] the target is Pyruvate kinase PKM (Homo sapiens) (UniProt P14618). The assay can be described thus: qHTS Assay for Activators of Human Muscle Pyruvate Kinase (AID 954; active = well fitted curve in the direction sought with a large enough effect, not every such curve was filed as active;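 also: 0% = uninhibited enzyme and -100% = no enzyme or full thiadiazolimine inhibition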). Put shortly:
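ATP production by PKM2 detected via luciferase luminescence after 1 h room-temperature reaction (0.1 nM enzyme, PEP at Km 0.5 mM, ADP 0.1 mM, pH 7.2 imidazole buffer). Inhibition scaled to no-enzyme control; activation referenced to 0.3 nM enzyme wells.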

Assay [13] concerns the target Alpha-galactosidase A (Homo sapiens) (UniProt P06280). Put plainly: Counterscreen for Glucocerebrosidase Inhibitors: qHTS Assay for Human alpha-Galactosidase at pH 4.5 (AID 992). Also: 0% is about no effect. An outline of the steps: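 Fluorogenic 1536-well qHTS at pH 4.5 (citrate, Tween-20): 2 nM enzyme, 80 uM 4-MU-alpha-galactoside, 20 min room temperature, NaOH/glycine stop. Titration 0.7 nM to 77 uM, data normalized to no-enzyme and full-activity controls, Hill-fitted AC50.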
On the technique in general: The purpose of a counterscreen is to sort out artefacts and off-target activity.

The target in assay [14] is alpha-glucosidase (Oryza sativa, rice) (UniProt Q653V4). The assay can be described thus: Counterscreen for Glucocerebrosidase Inhibitors: qHTS Assay for Rice alpha-Glucosidase at pH 5.0 (AID 997).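 Also: 0% = full activity with enzyme and -100% = basal without enzyme.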 An outline of the steps: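 Endpoint fluorogenic assay at pH 5.0: compounds (0.7 nM to 77 uM) titrated against 4 nM rice enzyme and 400 uM 4-MU-alpha-glucoside for 20 min at room temperature; NaOH/glycine stop, read ex 365/em 440 nm, Hill-fitted AC50.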

The target in assay [15] is Cytochrome P450 2C9 (Homo sapiens) (UniProt P11712). The assay can be described thus: qHTS Assay for Inhibitors and Substrates of Cytochrome P450 2C9 (AID 883). Also: % is scaled to controls: 0 for no effect and ±100 for the full control effect; nearly all actives have a fitted effect of over 60% in size. An outline of the steps:
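Turnover of Luciferin-H (100uM, KM) by 10nM human CYP2C9 was measured over 60 min at 37C with NADPH regeneration; inhibitors and some substrates reduce luminescence. Data normalized to sulphaphenazole 57uM.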

Assay [16] has as its target Cytochrome P450 2D6 (Homo sapiens) (UniProt P10635). The assay can be described thus: qHTS Assay for Inhibitors and Substrates of Cytochrome P450 2D6 (AID 891).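 Also: luciferin methyl ether substrate demethylated by CYP2D6 with NADPH regeneration; % is scaled to controls: 0 for no effect and ±100 for the full control effect; nearly all actives have a fitted effect of over 60% in size.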 Put shortly:
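Luminescent read-out of luciferin formed by 5 nM human CYP2D6 demethylating 30 uM Luciferin-ME EGE (Km level) over 60 min at room temperature after NADPH regeneration addition. Data normalized to full inhibition by 1.43 uM quinidine.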

The target in assay [17] is Cytochrome P450 2C19 (Homo sapiens) (UniProt P33261). Put plainly: qHTS Assay for Inhibitors and Substrates of Cytochrome P450 2C19 (AID 899). Also: % is scaled to controls: 0 for no effect and ±100 for the full control effect; nearly all actives have a fitted effect of over 60% in size. An outline of the steps: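 Reactions contain 5nM enzyme, 10uM Luciferin-H EGE (KM) and 50mM KPO4; compound preincubates 10 min at 37C, NADPH regeneration starts turnover for 60 min. Luminescence after detection reagent gives activity.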
Cytochrome P450 2C19 (Homo sapiens), sequence (P33261 whole entry, looked up): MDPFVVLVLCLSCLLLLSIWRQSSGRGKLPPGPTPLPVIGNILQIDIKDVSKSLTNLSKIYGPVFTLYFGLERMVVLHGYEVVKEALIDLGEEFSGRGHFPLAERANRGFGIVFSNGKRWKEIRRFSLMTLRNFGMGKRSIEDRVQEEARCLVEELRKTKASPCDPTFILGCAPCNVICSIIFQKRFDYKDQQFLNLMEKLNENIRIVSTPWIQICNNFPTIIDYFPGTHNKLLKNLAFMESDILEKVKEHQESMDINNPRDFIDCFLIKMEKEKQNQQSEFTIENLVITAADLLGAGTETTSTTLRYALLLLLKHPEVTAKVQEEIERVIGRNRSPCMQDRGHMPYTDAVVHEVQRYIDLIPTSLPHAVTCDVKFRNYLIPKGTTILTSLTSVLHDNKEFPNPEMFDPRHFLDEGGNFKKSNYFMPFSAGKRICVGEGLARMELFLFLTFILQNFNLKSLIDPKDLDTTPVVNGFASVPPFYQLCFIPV

Assay [18] concerns the target Cytochrome P450 3A4 (Homo sapiens) (UniProt P08684). Put plainly: qHTS Assay for Activators of Cytochrome P450 3A4 (AID 885). Also: nearly all actives have a fitted effect of over 65% in size. Put shortly:
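Luminescent readout of luciferin formed from 25 uM Luciferin-PPXE (KM level) by 20 nM CYP3A4 in 200 mM KPO4, with 60 min NADPH-driven reaction at room temperature after 10 min compound exposure. Ketoconazole (57 uM) defined 100% inhibition.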

In assay [19] the target is Mitogen-activated protein kinase 10 (Mus musculus) (UniProt Q61831). The assay can be described thus: JNK3 AlphaScreen Assay (AID 530; active = well fitted curve in either direction with a large enough effect, not every such curve was filed as active). Put shortly:
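Kinase buffer: 20 mM Tris-HCl pH 7.6, 10 mM MgCl2, 1 mM DTT, 0.1 mM Na3VO4, 0.01% Tween-20; ATP 10 uM. Substrate biotin-GST-cJun(1-79), enzyme from activated HepG2 lysates. Detection by Ser73 phospho-antibody AlphaScreen.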
On the technique in general: Alpha assays give light when donor and acceptor beads are brought close together.

A number with no mark means an inactive call. Inconclusive results are not listed. Calls of active or inactive are those of the source. Unless noted, calls follow the shape of the dose curve; as a rule, active = well fitted curve in the direction sought with a large enough effect; inconclusive = small, poorly fitted or top-dose-only effect, or another doubt; inactive = no such curve, though single readings can be large; an effect the other way counts as inactive or inconclusive.

Pyruvate kinase PKM (Homo sapiens), sequence (P14618 whole entry, looked up): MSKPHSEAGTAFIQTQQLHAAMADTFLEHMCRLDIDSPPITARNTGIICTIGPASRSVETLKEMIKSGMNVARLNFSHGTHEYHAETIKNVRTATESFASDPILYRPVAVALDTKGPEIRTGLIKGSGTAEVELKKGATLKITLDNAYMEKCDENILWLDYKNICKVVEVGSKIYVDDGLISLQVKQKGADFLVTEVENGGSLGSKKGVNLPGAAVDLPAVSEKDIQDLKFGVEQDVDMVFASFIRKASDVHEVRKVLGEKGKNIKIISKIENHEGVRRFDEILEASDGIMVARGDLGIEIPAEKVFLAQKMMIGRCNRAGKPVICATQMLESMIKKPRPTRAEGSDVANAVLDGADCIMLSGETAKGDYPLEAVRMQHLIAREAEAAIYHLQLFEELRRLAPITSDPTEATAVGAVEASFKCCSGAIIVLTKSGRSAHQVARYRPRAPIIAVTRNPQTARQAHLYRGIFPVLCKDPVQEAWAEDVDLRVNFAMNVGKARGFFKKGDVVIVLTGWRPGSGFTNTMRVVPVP
Pyruvate kinase (Leishmania mexicana), sequence (Q27686 2-499 E452W): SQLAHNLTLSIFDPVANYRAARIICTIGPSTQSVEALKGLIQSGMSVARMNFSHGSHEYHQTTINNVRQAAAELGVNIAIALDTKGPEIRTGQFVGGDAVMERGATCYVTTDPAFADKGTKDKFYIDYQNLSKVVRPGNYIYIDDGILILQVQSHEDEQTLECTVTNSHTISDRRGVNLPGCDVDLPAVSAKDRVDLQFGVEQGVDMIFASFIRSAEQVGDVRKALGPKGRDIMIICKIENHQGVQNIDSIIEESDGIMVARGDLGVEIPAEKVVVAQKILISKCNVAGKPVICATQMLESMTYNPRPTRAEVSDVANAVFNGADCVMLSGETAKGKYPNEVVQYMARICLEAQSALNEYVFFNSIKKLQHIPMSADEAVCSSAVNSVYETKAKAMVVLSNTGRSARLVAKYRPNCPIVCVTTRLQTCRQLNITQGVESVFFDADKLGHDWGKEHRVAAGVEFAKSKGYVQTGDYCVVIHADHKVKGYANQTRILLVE
Cytochrome P450 1A2 (Homo sapiens), sequence (P05177 whole entry, looked up): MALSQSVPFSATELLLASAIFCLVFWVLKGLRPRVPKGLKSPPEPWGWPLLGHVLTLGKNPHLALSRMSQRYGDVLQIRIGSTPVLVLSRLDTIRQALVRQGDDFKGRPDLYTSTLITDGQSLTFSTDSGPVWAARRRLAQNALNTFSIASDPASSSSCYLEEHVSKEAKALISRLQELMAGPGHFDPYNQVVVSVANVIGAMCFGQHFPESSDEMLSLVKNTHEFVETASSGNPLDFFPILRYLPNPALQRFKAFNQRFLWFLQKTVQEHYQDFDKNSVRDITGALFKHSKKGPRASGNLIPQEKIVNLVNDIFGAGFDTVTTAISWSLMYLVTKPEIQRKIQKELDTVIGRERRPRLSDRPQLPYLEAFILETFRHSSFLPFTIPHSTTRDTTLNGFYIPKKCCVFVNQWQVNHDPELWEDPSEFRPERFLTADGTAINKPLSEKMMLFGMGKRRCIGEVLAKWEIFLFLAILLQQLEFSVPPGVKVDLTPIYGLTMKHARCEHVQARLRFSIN
3',5'-cyclic-AMP phosphodiesterase 4B (Homo sapiens), sequence (Q07343 whole entry, looked up): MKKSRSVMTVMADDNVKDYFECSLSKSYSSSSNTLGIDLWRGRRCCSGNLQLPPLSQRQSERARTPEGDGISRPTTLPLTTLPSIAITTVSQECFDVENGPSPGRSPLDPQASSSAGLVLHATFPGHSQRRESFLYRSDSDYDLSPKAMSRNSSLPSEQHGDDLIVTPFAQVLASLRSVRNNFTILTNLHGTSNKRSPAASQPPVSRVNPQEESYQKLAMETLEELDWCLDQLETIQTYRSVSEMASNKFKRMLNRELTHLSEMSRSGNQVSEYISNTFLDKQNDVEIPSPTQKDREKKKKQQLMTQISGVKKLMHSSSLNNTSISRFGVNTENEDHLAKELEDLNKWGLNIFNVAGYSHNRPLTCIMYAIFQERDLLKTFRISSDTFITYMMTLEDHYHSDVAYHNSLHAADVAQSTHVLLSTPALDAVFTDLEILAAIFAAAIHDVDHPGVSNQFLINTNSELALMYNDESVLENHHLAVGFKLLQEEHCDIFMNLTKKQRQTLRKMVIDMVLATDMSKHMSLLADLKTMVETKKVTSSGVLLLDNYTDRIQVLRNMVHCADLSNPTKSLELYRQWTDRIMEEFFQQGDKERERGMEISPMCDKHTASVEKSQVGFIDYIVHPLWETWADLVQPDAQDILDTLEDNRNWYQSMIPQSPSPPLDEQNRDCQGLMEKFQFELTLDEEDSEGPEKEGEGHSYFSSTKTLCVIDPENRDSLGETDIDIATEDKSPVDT
Alpha-galactosidase A (Homo sapiens), sequence (P06280 whole entry, looked up): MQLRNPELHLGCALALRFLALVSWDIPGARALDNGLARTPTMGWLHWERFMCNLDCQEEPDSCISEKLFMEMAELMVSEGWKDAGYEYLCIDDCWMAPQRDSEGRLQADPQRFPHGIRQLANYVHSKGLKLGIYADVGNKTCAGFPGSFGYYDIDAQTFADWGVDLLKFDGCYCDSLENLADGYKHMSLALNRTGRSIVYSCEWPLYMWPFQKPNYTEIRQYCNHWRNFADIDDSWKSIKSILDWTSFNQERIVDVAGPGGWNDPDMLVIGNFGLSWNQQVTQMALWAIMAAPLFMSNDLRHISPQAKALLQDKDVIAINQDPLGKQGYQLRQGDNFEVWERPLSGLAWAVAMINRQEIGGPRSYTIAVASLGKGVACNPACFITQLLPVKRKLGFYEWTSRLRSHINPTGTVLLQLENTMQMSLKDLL
Glucocorticoid receptor (Homo sapiens), sequence (P04150 whole entry, looked up): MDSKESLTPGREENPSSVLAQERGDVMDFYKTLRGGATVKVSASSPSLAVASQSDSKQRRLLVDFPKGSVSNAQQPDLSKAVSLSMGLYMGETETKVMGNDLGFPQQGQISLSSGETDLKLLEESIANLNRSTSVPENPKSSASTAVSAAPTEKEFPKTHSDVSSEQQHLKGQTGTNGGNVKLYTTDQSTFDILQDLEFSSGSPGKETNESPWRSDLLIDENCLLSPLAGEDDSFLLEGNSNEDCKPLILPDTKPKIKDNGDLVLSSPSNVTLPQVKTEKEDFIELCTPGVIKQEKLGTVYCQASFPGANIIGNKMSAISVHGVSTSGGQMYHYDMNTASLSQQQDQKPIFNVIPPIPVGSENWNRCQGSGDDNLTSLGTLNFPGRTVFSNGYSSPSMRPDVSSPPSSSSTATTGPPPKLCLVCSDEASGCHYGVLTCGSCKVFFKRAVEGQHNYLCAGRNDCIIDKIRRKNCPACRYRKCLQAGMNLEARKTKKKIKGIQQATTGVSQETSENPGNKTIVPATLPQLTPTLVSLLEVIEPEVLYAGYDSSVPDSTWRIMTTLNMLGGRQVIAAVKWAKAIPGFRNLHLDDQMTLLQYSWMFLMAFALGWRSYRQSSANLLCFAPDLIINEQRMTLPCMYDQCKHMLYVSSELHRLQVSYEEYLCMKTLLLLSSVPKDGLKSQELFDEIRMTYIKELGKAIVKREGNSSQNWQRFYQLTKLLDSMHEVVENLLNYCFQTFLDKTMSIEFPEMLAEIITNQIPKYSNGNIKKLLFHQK

Consider `CSc1nc(N)c2ncn([C@@H]3O[C@@H](COP(=O)(O)OP(=O)(O)O)[C@@H](O)[C@H]3O)c2n1`, for which the activity change, negative = inhibition was 22.9% [at 38 µM] in [1] and 6.32% [at 38 µM] in [3]. Also, the Potency result in [2], in [7], in [9], in [10] and in [14] was “inactive” in each case. Further, the activity, negative = inhibition in [4] is 5.34% [at 38 µM]. The Potency in assay [5] and in [6] was above 46 µM in each case. Besides, the compound was called inactive in assay [8], in assay [11], in assay [12] and in assay [13].
As for `N[C@@H](C(=O)O)[C@H](O)C(=O)O`, the activity change, negative = inhibition is -4.8% [at 38 µM] in assay [1] and -3.19% [at 38 µM] in [3]. Further, the Potency entry in [2], in assay [7], in [15], in assay [16] and in [17] was “inactive” in each case. Besides, in assay [4], the activity, negative = inhibition is 8.48% [at 38 µM]. The Potency in assay [5] and in assay [6] was above 46 µM in each case.
As for `CCCCC[C@H](CC(=O)NO)C(=O)N[C@@H](C(=O)N1CCC[C@H]1CO)C(C)C`, the activity change, negative = inhibition in assay [1] was 26.8% [at 38 µM]; in assay [3], 6.72% [at 38 µM]. Besides, the Potency result in [2], in assay [7], in assay [18], in assay [17], in assay [10] and in [14] was “inactive” in each case. The activity, negative = inhibition in assay [4] is 7.77% [at 38 µM]. In addition, the Potency in assay [5] and in assay [6] was above 46 µM each time. In addition, the compound was classed as inactive in assay [8], in assay [11], in [12] and in assay [13].
For `O=C(Nc1ccc2c(c1)Cc1ccccc1-2)[C@@H]1[C@H](C(=O)O)[C@]2(Cl)C(Cl)=C(Cl)[C@@]1(Cl)C2(Cl)Cl`, the activity change, negative = inhibition in [1] was 9.85%. Besides, the Potency in assay [2] is 3.16 µM (active); in assay [5], above 46 µM; in assay [6] it was above 9.22 µM. Besides, the activity, negative = inhibition in [4] is 4.65%. Also, the Potency entry in assay [19] and in [7] was “inactive” throughout.
With `Cc1ccccc1CNc1ncnc2c1ncn2[C@@H]1O[C@@H](CO)[C@H](O)[C@@H]1O`, the activity change, negative = inhibition in assay [1] is 0.479% [at 38 µM]; in assay [3], 10.4% [at 38 µM]. The Potency result in assay [2], in assay [7], in assay [10] and in assay [14] was “inactive” each time. For the same compound, the Potency in [5] and in [6] was above 46 µM each time. The result in [8], in [11], in assay [12] and in assay [13] was inactive.
Consider `CNC(=O)[C@@H]1O[C@@H](n2cnc3c(N)ncnc32)[C@@H](O)[C@H]1O`, for which the activity change, negative = inhibition in assay [1] is -10.7% [at 38 µM]; in assay [3] it was 6.42% [at 38 µM]. For the same compound, the Potency result in [2] and in [19] was “inactive” each time. Also, the Potency in assay [5] and in assay [6] was above 46 µM in each case. Also, the call in [8], in [11], in assay [12] and in assay [13] was inactive.

The values are drawn from PubChem BioAssay (NCATS).
